{
  "source": "PubChem BioAssay (EPA / NIEHS)",
  "note": "Results filed as inconclusive are left out. The source made the active and inactive calls. The calls were made as follows: active = hit-call score of the fitted dose curve at least 0.9, where 1 is the maximum; inconclusive = response in the unintended direction; inactive = score below 0.9.",
  "data": [
    {"target": "Glucocorticoid receptor (Homo sapiens) (UniProt P04150)", "sequence (P04150 whole entry, looked up)": "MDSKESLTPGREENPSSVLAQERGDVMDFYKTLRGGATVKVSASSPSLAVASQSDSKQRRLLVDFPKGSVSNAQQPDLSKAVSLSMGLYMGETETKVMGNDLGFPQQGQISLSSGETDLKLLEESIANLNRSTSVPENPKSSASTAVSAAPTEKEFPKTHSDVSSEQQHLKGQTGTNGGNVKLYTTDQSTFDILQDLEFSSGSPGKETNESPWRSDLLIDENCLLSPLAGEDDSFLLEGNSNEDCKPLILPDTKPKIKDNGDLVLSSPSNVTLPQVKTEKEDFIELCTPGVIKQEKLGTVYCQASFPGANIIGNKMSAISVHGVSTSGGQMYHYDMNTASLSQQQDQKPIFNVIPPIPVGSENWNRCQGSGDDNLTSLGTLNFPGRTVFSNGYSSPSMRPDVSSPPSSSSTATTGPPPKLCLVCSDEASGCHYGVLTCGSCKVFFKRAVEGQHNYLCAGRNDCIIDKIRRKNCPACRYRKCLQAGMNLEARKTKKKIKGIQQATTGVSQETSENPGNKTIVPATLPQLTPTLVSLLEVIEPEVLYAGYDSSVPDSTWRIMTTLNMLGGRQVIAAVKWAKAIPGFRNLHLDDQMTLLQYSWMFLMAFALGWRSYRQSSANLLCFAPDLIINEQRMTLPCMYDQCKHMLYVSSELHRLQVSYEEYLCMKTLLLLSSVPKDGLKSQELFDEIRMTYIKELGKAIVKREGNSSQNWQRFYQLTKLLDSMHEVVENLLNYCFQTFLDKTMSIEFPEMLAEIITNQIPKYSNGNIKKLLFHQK", "experiment": "ATG_GR_TRANS: Attagene TRANS-FACTORIAL HepG2 Assay for human Glucocorticoid Receptor (GR) (AID 2282978);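 also: activators score as hits since higher reporter transcript over DMSO is fitted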", "conditions": "HepG2 Attagene TRANS GR reporter, mRNA transcription", "protocol": "ATG_TRANS is a cell-based, multiplexed-readout assay that uses HepG2, a human liver cell line, with measurements taken at 24 hours after chemical dosing in a 24-well plate.ATG_GR_TRANS is one of 30 assay component(s) measured or calculated from the ATG_TRANS assay. It is designed to make measurements of mRNA induction, a form of inducible reporter, as detected with fluorescence intensity signals by Reverse transcription polymerase chain reaction (RT-PCR) and Capillary electrophoresis technology.Data from the assay component ATG_GR_TRANS was analyzed into 1 assay endpoint. This assay endpoint, ATG_GR_TRANS, was analyzed in the positive analysis fitting direction relative to DMSO as the negative control and baseline of activity. Using a type of inducible reporter, measures of mRNA for gain-of-signal activity can be used to understand the reporter gene at the transcription factor-level as they relate to the gene NR3C1. Furthermore, this assay endpoint can be referred to as a primary readout, because this assay has produced multiple assay endpoints where this one serves a reporter gene function. To generalize the intended target to other relatable targets, this assay endpoint is annotated to the nuclear receptor intended target family, where the subfamily is steroidal.\nHuman liver HepG2 cells are transiently transfected with multiple reporter transcription units (MRTUs) in 6-well plates using FuGene 6 reagent (Roche; 3 ml FuGene/1 mg DNA). The MRTU constructs are regulated by a cis-regulating element (promoter). […] A major difference between the CIS and TRANS system is that in CIS activities of endogenous TFs are measured, whereas the TRANS assay evaluates changes in activities of exogenous, chimeric NR-Gal4 proteins. […] At the end of 24 hour incubation, total RNA was isolated using TriZol reagent (Invitrogen). The isolated RNA is then reverse-transcribed using oligo(dT) primer and Mo-MLV reverse transcriptase (Invitrogen) with DNAse I (Ambion) treatment for 30 min. The one-tenth of the produced cDNA was amplified by PCR using Taq DNA polymerase (Invitrogen) and two reporter sequence-specific primers. The PCR products were fluorescently labeled by primer extension with 6-arboxyfluorescein (6-FAM) 5'-labeled reporter sequence-specific primer (2 min at 95 C, 20 s at 68 C and 10 min at 72 C) and these products were digested with 5U of HpaI (New England Biolabs) for 2h at 37 C. The fragments were purified using Qiaquick PCR columns (Qiagen), analyzed on an ABI 3130xL genetic analyzer (Applied Biosystems) with peak positions identified by using a set of X-rhodamine (ROX)-labeled MapMarker1000 molecular weight standards (BioVentures). The raw capillary electrophoresis data was processed using Attagraph software (Attagene).", "values": [
      {"smiles": "CCOP(=S)(OCC)SCn1nnc2ccccc2c1=O", "outcome": "inactive"},
      {"smiles": "CC(C)(C)N(NC(=O)c1ccc(Cl)cc1)C(=O)c1ccccc1", "outcome": "inactive"},
      {"smiles": "O=C(O)C(F)(F)OC(F)(F)C(F)(F)OC(F)(F)C(=O)O", "outcome": "inactive"},
      {"smiles": "CCCCN(CC)C(=O)SCCC", "outcome": "inactive"},
      {"smiles": "CCOC(=O)c1ccccc1C(=O)OCC", "outcome": "inactive"},
      {"smiles": "ClC(Cl)c1ccccc1", "outcome": "inactive"},
      {"smiles": "O=[N+]([O-])c1cc(Cl)ccc1Cl", "outcome": "inactive"},
      {"smiles": "Nc1ccc([N+](=O)[O-])cc1Cl", "outcome": "inactive"},
      {"smiles": "O=P1(N(CCCl)CCCl)NCCCO1", "note": "(stereo not given)", "outcome": "inactive"},
      {"smiles": "O=NN1CCCC1", "outcome": "inactive"},
      {"smiles": "C/C(=N\\NC(=O)Nc1cc(F)cc(F)c1)c1ncccc1C(=O)O", "outcome": "inactive"},
      {"smiles": "ClC(Cl)=C(c1ccc(Cl)cc1)c1ccccc1Cl", "outcome": "inactive"},
      {"smiles": "CC(=O)c1ccc(-c2ccccc2)cc1", "outcome": "inactive"},
      {"smiles": "O=C(O)C(F)(OC(F)(F)C(F)(F)C(F)(F)F)C(F)(F)F", "note": "(stereo not given)", "outcome": "inactive"},
      {"smiles": "Nc1cc2c3c(c1)C(c1ccccc1)=N[C@@H](NC(=O)c1cccnc1)C(=O)N3CC2", "outcome": "inactive"},
      {"smiles": "FC(F)(F)c1ccc(Cl)cc1", "outcome": "inactive"},
      {"smiles": "Cc1ccc2c(c1N)C(=O)c1ccccc1C2=O", "outcome": "inactive"},
      {"smiles": "CN(C)C(=O)Cl", "outcome": "inactive"},
      {"smiles": "O=S1(=O)OCC2C(CO1)C1(Cl)C(Cl)=C(Cl)C2(Cl)C1(Cl)Cl", "note": "(stereo not given)", "outcome": "inactive"},
      {"smiles": "Oc1ccccc1Br", "outcome": "inactive"},
      {"smiles": "NNC(N)=S", "outcome": "inactive"},
      {"smiles": "CC1=C(C(=O)Nc2ccccc2)S(=O)(=O)CCO1", "outcome": "inactive"},
      {"smiles": "CCNc1nc(Cl)nc(NC(C)(C)C)n1", "outcome": "inactive"},
      {"smiles": "CC1(C)CN=C(NN=C(/C=C/c2ccc(C(F)(F)F)cc2)/C=C/c2ccc(C(F)(F)F)cc2)NC1", "outcome": "inactive"},
      {"smiles": "CC(C)(C)c1ccccc1OP(=O)(Oc1ccccc1)Oc1ccccc1", "outcome": "inactive"},
      {"smiles": "O=C(O)C=CC(F)(C(F)(F)F)C(F)(F)F", "outcome": "inactive"},
      {"smiles": "C=C(C)C(=O)OCC1CO1", "note": "(stereo not given)", "outcome": "inactive"},
      {"smiles": "O=C(O)C1C(C(=O)O)C2(Cl)C(Cl)=C(Cl)C1(Cl)C2(Cl)Cl", "note": "(stereo not given)", "outcome": "inactive"},
      {"smiles": "O=c1[nH]c2ccccc2c(=O)o1", "outcome": "inactive"},
      {"smiles": "O=C(O)C(Cl)Cl", "outcome": "inactive"},
      {"smiles": "c1ccc(OP(Oc2ccccc2)Oc2ccccc2)cc1", "outcome": "inactive"},
      {"smiles": "C=CC(=O)OCC(F)(F)C(F)F", "outcome": "inactive"},
      {"smiles": "CCOc1ccc(C(C)(C)COCc2cccc(Oc3ccccc3)c2)cc1", "outcome": "inactive"},
      {"smiles": "Cc1c([N+](=O)[O-])cc2c(c1[N+](=O)[O-])C(C)(C)CC2(C)C", "outcome": "inactive"},
      {"smiles": "OCC(F)(F)OC(F)(F)C(F)(F)OC(F)(F)C(F)(F)OC(F)(F)F", "outcome": "inactive"},
      {"smiles": "CCCCC(CC)COP(=O)(Oc1ccccc1)Oc1ccccc1", "note": "(stereo not given)", "outcome": "inactive"},
      {"smiles": "CO/N=C(/C(=O)OC)c1ccccc1COc1ccccc1C", "outcome": "inactive"},
      {"smiles": "O=P(Oc1ccccc1)(Oc1ccccc1)Oc1ccccc1", "outcome": "inactive"},
      {"smiles": "Nc1ccc(Sc2ccc(N)cc2)cc1", "outcome": "inactive"},
      {"smiles": "FC(F)(F)C(F)(C(F)(F)F)C(F)(F)C(F)(F)CC1CO1", "note": "(stereo not given)", "outcome": "inactive"}
    ]}
  ]
}
